Compounds without any hit were thinned out: in the full panel of roughly 83,000, 20% have a hit.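 In brief: 96-well plates, 48 h treatment, single concentration, percent growth endpoint.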 Values without a mark were called inactive. The source made the active and inactive calls. Rule for the calls: active = growth percent below 10; inactive = the rest.

The values that follow come from PubChem BioAssay (NCI).

Common to all, as to test: NCI-60 one-dose screen, 48 h (100 = growth as untreated, 0 = no growth, -100 = all killed)
Settings in all cases: 10 µM unless noted

Experiment [1] deals with HCT-15 colon.
For experiment [2], the system named is HT29 colon.
In experiment [3] the test system is SNB-75 CNS.
Experiment [4] deals with SNB-19 CNS.
Experiment [5] relates to U251 CNS.
Experiment [6] concerns PC-3 prostate.
In experiment [7] the test system is SK-MEL-5 melanoma.
In experiment [8] the test system is UACC-62 melanoma.
Experiment [9] has as its system LOX IMVI melanoma.
The test system of experiment [10] is SK-MEL-28 melanoma.
Experiment [11] has as its system SK-MEL-2 melanoma.
For experiment [12], the system named is EKVX NSCLC.
For experiment [13], the system named is SN12C renal.
Experiment [14] relates to UO-31 renal.
Experiment [15] relates to TK-10 renal.
The test system of experiment [16] is ACHN renal.
The subject of experiment [17] is CAKI-1 renal.
For experiment [18], the system named is A498 renal.
Experiment [19] has as its system CCRF-CEM leukemia.
Experiment [20] relates to MOLT-4 leukemia.

On to `COc1nc(N)nc(-n2c(-c3ccc(C)cc3)nc3ccccc32)c1NCc1ccc(C)cc1`, for which the growth in [1] is 94.8%; in [2] it was 94.7%; in experiment [3] it was 75.5%; in experiment [4], 86.5%; in experiment [5], 83%; in experiment [6] it was 65.7%. The growth in [7] was 96.8%; in [8], 64.4%; in [9], 87.8%; in experiment [10] it was 107%; in [11], 99.9%; in experiment [12], 94.9%. For the same molecule, the growth in [13] is 90%; in experiment [14], 59.9%; in [15] it was 98.4%; in experiment [16] it was 93.7%; in experiment [17], 40.7%; in experiment [18], 80.7%. Besides, the results for the growth in experiment [19] and in experiment [20] were 94.5% and 83.3%, respectively.
For the molecule `Cc1ccc(-c2c(Br)c(OC(=O)CO[C@@H]3C[C@H](C)CC[C@H]3C(C)C)c(-c3ccc(C)cc3C)c(Br)c2OC(=O)CO[C@H]2C[C@@H](C)CC[C@@H]2C(C)C)c(C)c1`, the growth in experiment [1] is 99.6%; in experiment [2], 103%; in [3], 85.6%; in [4], 101%; in experiment [5], 99.1%; in experiment [6] it was 92.8%. Also, the growth was 55.3% in experiment [7]; 102% in experiment [8]; 94.4% in experiment [9]; 108% in [10]; 90.2% in experiment [11]; 101% in [12]. For the same molecule, the growth in experiment [13] is 98.9%; in [14] it was 87%; in experiment [15], 92.8%; in experiment [16], 104%; in experiment [17] it was 97%; in experiment [18], 96.1%. For the same molecule, the growth is 90% in experiment [19] and 97.6% in [20].
Consider `CC(C)CCSc1nc(NNC(N)=O)c(C#N)c(-c2ccccc2)n1`, for which the growth is 98.7% in [1]; 115% in [2]; 97.6% in experiment [3]; 99.2% in [4]; 109% in experiment [5]; 98.7% in [6]. The growth is 104% in experiment [7]; 98.1% in experiment [8]; 97.6% in experiment [9]; 104% in [10]; 107% in experiment [11]; 99.9% in experiment [12]. The growth in experiment [13] was 95%; in [14], 85.1%; in experiment [15] it was 105%; in experiment [16], 97%; in experiment [17] it was 93.7%; in experiment [18] it was 105%. The values for the growth in experiment [19] and in experiment [20] were 100% and 110%, respectively.
`COc1ccncc1C#Cc1cncc(C(=O)Nc2ccc(CN3CCN(C)CC3)c(C(F)(F)F)c2)c1`: the growth in [1] is 16.9%; in experiment [2], 15.2%; in [3], 65.7%; in experiment [4] it was 70.1%; in experiment [5], 62%; in [6], 42.4%. The growth was 34.2% in experiment [7]; 26.4% in experiment [8]; -6.87% (active) in [9]; 18.2% in experiment [10]; -0.485% (active) in [11]; 38.4% in experiment [12]. Moreover, the growth is 17.7% in experiment [13]; 11.7% in [14]; 50.6% in experiment [15]; 13.2% in experiment [16]; 15.4% in [17]; 28.9% in experiment [18]. Moreover, the growth in [19] was 12.3%; in experiment [20] it was 22.5%.
For `CCC1(CC)NC(=O)c2c(c3ccc(Cl)c(Cl)c3n2C)C1C#N` (stereo not given), the growth was 100% in experiment [1]; 100% in experiment [2]; 90% in experiment [3]; 85% in experiment [4]; 96.1% in experiment [5]; 90.5% in experiment [6]. The growth in experiment [7] was 89.9%; in experiment [8], 76.1%; in experiment [9] it was 99.7%; in [10] it was 123%; in experiment [11], 115%; in experiment [12], 95.5%. The growth in experiment [13] is 84%; in experiment [14] it was 70.5%; in experiment [15] it was 127%; in experiment [16], 95.5%; in experiment [17], 66.6%; in [18] it was 84.9%. Besides, the figures for the growth in experiment [19] and in experiment [20] were 19.4% and 4.72% (active), respectively.
As to `COc1ccc(-c2ncc(-c3ccccc3)[nH]2)cc1OC`, the growth in experiment [1] is 104%; in experiment [2], 113%; in experiment [3] it was 108%; in experiment [4], 104%; in experiment [5] it was 113%; in [6], 112%. In addition, the growth is 106% in [7]; 95.3% in experiment [8]; 116% in [9]; 105% in [10]; 118% in [11]; 106% in [12]. For the same molecule, the growth was 100% in experiment [13]; 109% in [14]; 256% in experiment [15]; 111% in experiment [16]; 108% in [17]; 89.2% in [18]. Moreover, the results for the growth in experiment [19] and in [20] were 18% and -81.9% (active), respectively.
Consider `Cc1ccc(C2CC(c3cccc(Nc4ccncc4)c3)=NN2c2ccc(Cl)cc2)cc1` (stereo not given), for which the growth was -88.2% (active) in experiment [1]; -58% (active) in [2]; -89.9% (active) in [3]; -90.2% (active) in [4]; -52.2% (active) in [5]; -83.4% (active) in experiment [6]. The growth in experiment [7] was -93% (active); in experiment [8] it was -98.3% (active); in experiment [9], -96.5% (active); in experiment [10], -97.7% (active); in experiment [11], -74.8% (active); in experiment [12], -85.1% (active). For the same molecule, the growth in experiment [13] is -95.8% (active); in experiment [14] it was -99.4% (active); in [15] it was -80.9% (active); in experiment [16], -100% (active); in [17] it was -94.7% (active); in experiment [18] it was -93.8% (active). The growth in experiment [19] was -30.8% (active); in experiment [20], -32.8% (active).
For the molecule `NC(=O)c1ncn(C2OC(CO)C(O)C2O)n1` (stereo not given), the growth was 89.3% in experiment [1]; 73.3% in [2]; 80.6% in experiment [3]; 104% in [4]; 99.7% in [5]; 85.2% in experiment [6]. For the same molecule, the growth in [7] is 99.1%; in experiment [8] it was 104%; in experiment [9], 90.3%; in experiment [10] it was 106%; in experiment [11], 40.7%; in experiment [12], 90.2%. For the same molecule, the growth in experiment [13] is 82.4%; in [14], 83.7%; in [15], 109%; in experiment [16], 90.5%; in experiment [17] it was 99.2%; in experiment [18] it was 89.1%. In addition, the growth was 67.1% in experiment [19] and 52.7% in experiment [20].
